Experimental data as given in PubChem BioAssay (NCATS).
Inconclusive results are not listed. Calls of active or inactive are those of the source. Calls come from the whole dose curve; as a rule, active = well fitted inhibition curve with a large enough effect; inconclusive = small, poorly fitted or top-dose-only effect; inactive = no such curve, though single readings can be large or run the other way. Positions of bridges follow the written chain, without caps; N, C: chain ends. Non-standard residues stand in square brackets, D forms with d. Residues, ends and D or L forms follow the SMILES beside them. *: point of attachment. X1 = CCC(C)C(N)C1=NC(C(=O)*)CS1; dOrn = NCCC[C@@H](N)C(=O)O

target: Retinaldehyde dehydrogenase 3 (Homo sapiens) (UniProt P47895); test: qHTS for Inhibitors of the Aldehyde Dehydrogenase Family (ALDH1A3) Confirmatory screens (AID 2061311); conditions: ALDH inhibition qHTS; series mostly up to 46 µM; activity change, negative = inhibition: at the top concentration; note: nearly all actives have a fitted effect of over 60% in size
% is set by controls: 0 for no effect and ±100 for the full control effect; potency is the fitted concentration of half-maximal effect.

Compound | activity change, negative = inhibition | outcome | Potency
Cc1nnc(-c2sc(NC(=O)[C@H](C(C)C)n3c(=O)[nH]c4ccccc4c3=O)nc2C)o1 | -15% (inactive) | – | –
CCCN(CCN1CCN(c2ccccc2OC)CC1)C1CCc2ncsc2C1 (configuration not stated) | -14.1% (inactive) | – | –
CCC(C)C(N)C1=NC(C(=O)N[C@@H](CC(C)C)C(=O)N[C@H](CCC(=O)O)C(=O)N[C@H](C(=O)N[C@H]2CCCCNC(=O)[C@H](CC(N)=O)NC(=O)[C@@H](CC(=O)O)NC(=O)[C@H](Cc3cnc[nH]3)NC(=O)[C@@H](Cc3ccccc3)NC(=O)[C@H]([C@@H](C)CC)NC(=O)[C@@H](CCCN)NC2=O)[C@@H](C)CC)CS1 (some centres not stated) (X1-L[dE]IK[dOrn]I[dF]H[dD]N; lactam 4-C) | – | inactive | –
O=C1CC(c2ccc([N+](=O)[O-])cc2)=NN1c1ccccc1 | – | – | 11.3 µM (active)
O=C(O)c1cnn(-c2nc3cc(OC(F)(F)F)c(Cl)cc3[nH]2)c1 | – | – | 3.18 µM (active)
C=CC(=O)Nc1cccc(Nc2nc(Nc3ccc(Oc4ccnc(C(=O)NC)c4)cc3)ncc2F)c1 | -2.7% (inactive) | – | –
Oc1ccc(Nc2nc(-c3ccc(Cl)cc3)cs2)cc1 | -7.47% (inactive) | – | –
CC(=O)NC(C)c1cnc(-c2cnc(Oc3ccc(OC(C)C)cc3)s2)s1 (configuration not stated) | – | inactive; activator | –
Clc1ncoc1-c1c[nH]c2ccccc12 | 4.41% (inactive) | – | –
O=C(Nc1ccccc1)N1CCN(Cc2ccc3ccccc3n2)CC1 | 3.88% (inactive) | – | –
COc1ccc2c(c1O)OC[C@H]1c3ccc(O)cc3O[C@@H]21 | – | – | 22.5 µM (active)
COc1ccc(-c2ccn(CC[C@](C)(C(=O)NO)S(C)(=O)=O)c(=O)c2)c(F)c1 | – | – | 7.98 µM (active)
